Sampled rows, rich in hits. Any-hit rate of the full collection: about 9%.
HTT aggregate = mutant huntingtin aggregation inhibition; PC12 HttQ103-GFP aggregates, Acumen cytometry, 40 h; Potency, µM (titrated, usually from 46.1 µM), inactives show top-dose activity change, negative = inhibition, most hits filed as inhibitors; actives 1.1% (n = 220,000); AID 1688; further: on the % scale 0 is the no-effect control and ±100 the full control effect; nearly all actives have a fitted effect of over 60% in size
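Multiplexed with ATP-based cell death, this channel scores GFP aggregates in PC12 cells expressing inducible HTTex1-Q103-GFP. Induction used 100 nM tebufenozide; compounds were tested in concentration series.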
HPGD block = blocks human HPGD enzyme activity. purified HPGD, NADH fluorescence kinetic, PGE2 substrate. actives 4.3% (n = 150,000). P15428. Potency, µM, for the others: at the highest dose activity change, negative = inhibition, hits mostly inhibitors; active means well fitted inhibition curve with a large enough effect, not every such curve was filed as active; inconclusive means small, poorly fitted or top-dose-only effect, or another doubt; inactive means no such curve, though single readings can be large or run the other way; further: on the % scale 0 is the no-effect control and ±100 the full control effect
Target sequence (P15428 whole entry, looked up): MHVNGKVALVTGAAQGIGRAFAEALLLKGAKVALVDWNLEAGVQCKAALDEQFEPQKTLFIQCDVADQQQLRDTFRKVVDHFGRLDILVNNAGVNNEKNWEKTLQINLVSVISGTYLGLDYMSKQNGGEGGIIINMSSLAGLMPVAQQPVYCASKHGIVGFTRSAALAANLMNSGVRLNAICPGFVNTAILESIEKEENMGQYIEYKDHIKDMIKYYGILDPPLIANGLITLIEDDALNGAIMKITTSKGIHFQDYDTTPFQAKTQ
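20 nM HPGD preincubated 15 min at room temperature with compound in 50 mM Tris-HCl pH 8, 0.01% Tween 20. Started with 1 mM NAD+ and 30 uM prostaglandin E2; NADH fluorescence (360/450 nm) read 5 times over 30-s intervals, last minus first.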
Luc counter = Kinase-Glo luciferase inhibition (counter-screen); Q27757; actives 0.28% (n = 200,000); Kinase-Glo luciferase, ATP luminescence, 8 min; Potency, µM (top dose mostly 38.3 µM), for inactives: at the highest dose activity change, negative = inhibition, hits mostly inhibitors; further: on the % scale 0 is the no-effect control and ±100 the full control effect; nearly all actives have a fitted effect of over 60% in size
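Recombinant Kinase-Glo luciferase, 10 uM ATP (linear range), luciferin; imidazole pH 7.2 / KCl / MgCl2 / Tween / BSA buffer; 8 min RT; luminescence.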
Lamin A splicing = changes lamin A minigene splicing in HeLa cells | HeLa LMNA splicing GFP/RFP minigene ratio, 48 h | Potency, µM (top dose mostly 46.1 µM), for the others: top-dose ratio change, negative = inhibition, most hits filed as inhibitors | actives 0.01% (n = 200,000) | AID 1487; active means well fitted inhibition curve with a large enough effect in the signal ratio, with a control signal flat, not every such curve was filed as active; inconclusive means small, poorly fitted or top-dose-only effect, or effect the other way, or a change in a side signal; the % refers to the signal ratio; further: on the % scale 0 is the no-effect control and ±100 the full control effect
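S3 HeLa cells stably expressing lamin A-EGFP splicing minigene plus DsRed2, 600 cells/well, 48 h compound exposure at 37C. Laser-scanning cytometry; analysed as GFP (500-530 nm)/RFP (575-640 nm) total intensity ratio; 0.5% DMSO vehicle.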
ALDH1A1 block = blocks purified human ALDH1A1 activity; P00352; Purified ALDH1A1, NADH fluorescence, propionaldehyde substrate; Potency, µM (top dose mostly 75.3 µM), inactives show at the top dose activity, negative = inhibition, most hits filed as inhibitors; actives 7.3% (n = 220,000); AID 1030; active means well fitted inhibition curve with a large enough effect, not every such curve was filed as active; inconclusive means small, poorly fitted or top-dose-only effect, or another doubt; inactive means no such curve, though single readings can be large or run the other way;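 further: plate controls were no enzyme wells and a reference inhibitor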
Target sequence (P00352 whole entry, looked up): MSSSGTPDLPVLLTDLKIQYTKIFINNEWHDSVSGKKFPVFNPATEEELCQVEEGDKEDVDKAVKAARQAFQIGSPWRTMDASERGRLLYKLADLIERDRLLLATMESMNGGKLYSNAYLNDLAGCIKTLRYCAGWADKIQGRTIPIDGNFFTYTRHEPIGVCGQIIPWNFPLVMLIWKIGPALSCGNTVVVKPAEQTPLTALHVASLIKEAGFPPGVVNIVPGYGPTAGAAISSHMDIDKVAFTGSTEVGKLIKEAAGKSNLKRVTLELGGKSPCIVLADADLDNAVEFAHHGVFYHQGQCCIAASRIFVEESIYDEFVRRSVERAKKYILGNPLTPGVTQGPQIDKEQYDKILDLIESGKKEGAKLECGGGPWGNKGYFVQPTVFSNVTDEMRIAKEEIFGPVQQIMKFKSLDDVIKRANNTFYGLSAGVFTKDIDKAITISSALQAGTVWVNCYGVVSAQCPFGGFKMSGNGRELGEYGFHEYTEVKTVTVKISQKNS
HTT ATP protect = cytoprotection in Huntington HTT-Q103 PC12 cell model | PC12 HTT-Q103 induced, cytoprotection, ATP luminescence, 40 h | Potency, µM (titrated, usually from 56.4 µM), for the others: cytoprotection (ATP increase), usual class: activators | actives 0.14% (n = 230,000) | AID 1471; further: % of control where 0% means no effect; nearly all actives have a fitted effect of over 45% in size
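Cells were plated at 1500 per well in phenol red-free DMEM with 5% equine and 5% calf serum. Tebufenozide (100 nM final) and compounds were added, then ATPlite reagent, and luminescence was read.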
Numbers without * were called inactive; ? = inconclusive; . = no result shown; [ ] = remark or other dose. Unless noted, the call rests on the fitted dose curve; in most records, active means well fitted curve in the direction sought with a large enough effect; inconclusive means small, poorly fitted or top-dose-only effect, or another doubt; inactive means no such curve, though single readings can be large; an effect the other way counts as inactive or inconclusive. Potency means the concentration at half of the fitted maximal effect.

SMILES	HTT aggregate	HPGD block	Luc counter	Lamin A splicing	ALDH1A1 block	HTT ATP protect
CCN(Cc1ccccc1)C(=O)CSc1nc(C)cc(C)c1C#N	23%	-2%	4%	-4%	-3%	18%[10 µM]
Cc1cccnc1NC(=O)C1COc2ccccc2O1 (stereo not given)	-3%	.	-2%	.	7%	-8%
N#CC1=C(N)NC(SCC(=O)Nc2ccccc2)=C(C#N)C12CCCC2	6%	18µM*	3%	-7%	4.5µM*	-10%
COc1ccc(NC(=O)N2CC[C@@]3(CCCN(C(=O)c4cccc(F)c4)C3)C2)cc1	.	-10%	-1%	.	18µM*	-5%
Nc1ccccc1SCc1csc(-c2ccc(Cl)cc2)n1	13%[9.22 µM]	0%	-1%[7.66 µM]	.	10%[13.5 µM]	-9%[10 µM]
O=C(CSc1ccc2ccccc2c1)NCCc1ccc(O)c(O)c1	?	.	1%	-26%[46 µM]	25µM*	-17%
C=CCn1c(SCC(=O)Nc2cccc3ccccc23)nnc1-c1cnccn1	-8%	-14%	-1%	2%	5%	-5%
Cc1nc(SCC(=O)c2cc3ccccc3oc2=O)c(C#N)c(-c2cccs2)c1C(=O)Nc1ccccc1	-12%	.	2%	.	-7%	-18%
Brc1ccccc1-c1nnc2sc(-c3ccc4c(c3)OCCO4)nn12	25µM*	?	-3%	?	?	-72%
O=C1CC(N2CCN(c3ccccc3Cl)CC2)C(=O)N1c1ccccc1 (stereo not given)	-4%	-13%	3%	9%	25µM*	-5%[0.074 µM]
Cc1cc(C)cc(-n2c(C)cc(/C=N/NC(=O)CSc3ncccn3)c2C)c1	-5%	-15%	-3%	?	28µM*	-26%
Cc1cccc(NC(=O)/C=C/c2cccs2)n1	-29%	28µM*	13µM*	-10%	?	-18%
O=C(c1ccc([N+](=O)[O-])cc1)N(Cc1ccc(Cl)cc1)N1C(=O)CCCC1=O	?	-12%	-1%	-1%	13%	23%[10 µM]
O=C(CCc1c[nH]c2ccccc12)N1CCN(c2ccc(O)cc2)CC1	-12%	.	5%	?	8.9µM*	-15%[10 µM]
CCOC(=O)C1(C)C=C(Nc2cccc(OC)c2)C(=O)N1c1ccccc1 (stereo not given)	19%[9.22 µM]	.	.	.	.	-40%[10 µM]
O=C(CCC(=O)N1CCN(c2ccc(O)cc2)CC1)c1ccc(Br)cc1	36%[9.22 µM]	.	.	.	.	37%[10 µM]
O=C1c2cccc3c(O)ccc(c23)C(=O)N1Cc1ccccc1	10µM*	-29%	-2%	?	-8%	-34%
COc1cccc(C(=O)NCc2ccc3[nH]c(C)cc3c2)c1	-3%	.	-3%	.	28µM*	.
Cc1cccc(NC(=O)CSc2nnc(-c3ccco3)c(-c3ccco3)n2)c1C	27%	10µM*	-3%	0%[0.0737 µM]	3.5µM*	-37%
CCOC(=O)N1CCN(C(=O)c2ccc(CS(=O)(=O)c3c(Cl)cccc3Cl)o2)CC1	0.0009µM*	-5%	1%	-11%	-2%	.
CN(C)CCCN(CCCNC(=O)/C=N/O)Cc1ccccc1	35µM*	-10%	0%	-6%	1%	37%[10 µM]
c1ccc(Cn2nnc3c(N4CCCCCC4)ncnc32)cc1	-12%	32µM*	1%	?	?	13%[10 µM]
O=C(Cc1ccc2c(c1)CCCC2)Nc1ccccc1Br	11%	25µM*	-1%	18%	-11%	-9%
COC(=O)CN1C(=O)N/C(=C/c2cc3c(cc2OC)OCO3)C1=O	2%	.	1%	.	7.9µM*	-25%
COc1ccc(C(C)=O)cc1COC(=O)Cc1n[nH]c(=O)c2ccccc12	1%	22µM*	10%	10%	?	-2%[10 µM]
SMILES	HTT aggregate	HPGD block	Luc counter	Lamin A splicing	ALDH1A1 block	HTT ATP protect
O=C(CC1CCCCC1)NCc1cn2ccsc2n1	1%	22µM*	7%	7%	10%	4%
CCNc1nc(NC(C)C)nc(N(C#N)Cc2ccccc2)n1	9%	-11%	-1%	1%	1.8µM*	2%[10 µM]
CC(=O)c1ccc(NC(=S)Nc2cccc(S(=O)(=O)Nc3c(C)n(C)n(-c4ccccc4)c3=O)c2)cc1	7%	.	0%	1%[46 µM]	25µM*	-40%
COCCn1c(=NC(=O)c2ccco2)sc2cc(C(=O)OC)ccc21	-12%	?	1%	-5%	-11%	25%[10 µM]
COC(=O)c1c(NC(=O)C(Cl)Cl)sc2c1C(C(=O)OC)CC2 (stereo not given)	3%[9.22 µM]	.	.	.	0.89µM*	-5%[10 µM]
Cc1ccc(C(=O)O/N=C(\c2ccccc2)c2cccnc2)cc1	12%	-8%	1%	-14%	?	-2%[10 µM]
Cc1cc2c(c(=O)n1CC1CCCO1)C(c1ccc3c(c1)OCO3)C(C#N)=C(N)O2 (stereo not given)	17%	-16%	4%	-1%	11µM*	-27%
Cc1nn(-c2ccccc2)c2c1C(c1ccncc1)C(C#N)=C(N)O2 (stereo not given)	29%	-13%	1%	-5%	14µM*	12%[10 µM]
Cc1cccc(Nc2nc(N)nc(CN3CCN(Cc4ccc5c(c4)OCO5)CC3)n2)c1	22%	-7%	5%	?	14µM*	-29%[0.074 µM]
COc1cc(/C=C2\SC(c3ccc(C)cc3)=NC2=O)ccc1O	4%	?	2%	-17%	?	2%[10 µM]
CC(=O)N(C(C)=O)c1nc2nc(C)cc(C)n2n1	-5%	.	2%	-22%[46 µM]	-1%	2%
O=C(COC(=O)c1cccnc1SCC(=O)NCc1ccccc1)NCc1ccccc1	-11%	?	-5%	-26%	5%	8%
CCOC(=O)c1c(N)sc(-c2ccccc2)c1C	-15%	?	-2%	-2%	?	-20%[10 µM]
Cc1ccc2cc(CN(Cc3ccc4c(c3)OCO4)Cc3nnnn3Cc3ccco3)c(=O)[nH]c2c1C	19%	-24%	1%	1%	?	16%[1.9 µM]
COc1ccc(N2C(=O)CC(Sc3nnc(-c4ccccc4)o3)C2=O)cc1 (stereo not given)	25µM*	22µM*	15%	2%	1.8µM*	-150%
O=C(CSc1nc2scc(-c3ccccc3)c2c(=O)[nH]1)NC1CCCCC1	4%	.	.	.	2%	-32%
C/C(=N\NC(=O)CCn1nnc2ccccc21)c1ccco1	-13%[9.22 µM]	.	.	.	-5%	4%[10 µM]
O=C(Nc1ccc(-c2nc3cccnc3s2)cc1)c1ccc(Cl)nc1	23%[9.22 µM]	.	.	.	.	-2%[10 µM]
Cn1c(N)c(C(=O)COC(=O)c2cc(-c3ccco3)nc3ccccc23)c(=O)n(C)c1=O	2%	?	-1%	3%	?	-39%
C/C(=N\NC(=O)c1cccnc1)c1cc(C)oc1C	-12%	-3%	0%	1%	-9%	.
COC(=O)[C@@H]1[C@@H]2C[C@H]3c4[nH]c5cc(OC)ccc5c4CCN3C[C@@H]2C[C@H](OC(=O)c2cc(OC)c(OC)c(OC)c2)[C@H]1OC	.	-22%	-1%[17.1 µM]	-14%	?	-34%[17.1 µM]
COc1cc(/C=C2/SC(=S)N(c3ccccc3)C2=O)ccc1Oc1nc(N2CCOCC2)nc(N2CCOCC2)n1	14%	-14%	0%	-9%	0.4µM*	-1%[10 µM]
C=CCNC(=O)c1cc(Cl)ccc1[N+](=O)[O-]	9%	-10%	-3%	-6%	6%	13%[10 µM]
Cc1ccc(SCCC(=O)OCn2nnc3ccccc3c2=O)cc1	1%	.	7%	?	15µM*	2%[10 µM]

Source: PubChem BioAssay
